# Source: PubChem BioAssay (NCATS)
# Several values for one entry are separate records, joined by “and”; a condition that tells them apart may be missing. Equal entries are not always repeated. Inconclusive results are not listed. The source holds several records for some structures; these can differ, active in one and inactive in another. Activity calls are given as the source filed them. Calls follow the shape of the dose curve; as a rule, active = well fitted activation curve with a large enough effect; inconclusive = small, poorly fitted or top-dose-only effect; inactive = no such curve, though single readings can be large or run the other way.
# Target: Cellular tumor antigen p53 (Homo sapiens) (UniProt P04637)
# Sequence (P04637 whole entry, looked up): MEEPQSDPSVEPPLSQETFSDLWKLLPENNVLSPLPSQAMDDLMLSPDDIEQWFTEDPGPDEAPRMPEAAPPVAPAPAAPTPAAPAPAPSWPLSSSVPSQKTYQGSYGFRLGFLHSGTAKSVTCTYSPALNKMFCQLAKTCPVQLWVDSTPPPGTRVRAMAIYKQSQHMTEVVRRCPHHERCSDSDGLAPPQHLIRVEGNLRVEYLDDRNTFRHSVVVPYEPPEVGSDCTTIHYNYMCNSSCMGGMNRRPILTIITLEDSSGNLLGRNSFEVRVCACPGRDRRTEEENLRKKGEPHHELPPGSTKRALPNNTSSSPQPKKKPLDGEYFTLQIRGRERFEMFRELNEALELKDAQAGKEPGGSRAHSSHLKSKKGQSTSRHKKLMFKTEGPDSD
# Assay: Primary qHTS for small molecule compounds that upregulate eGFP-tagged delta133p53alpha (in N-terminal) cells. (AID 2060322); also: nearly all actives have a fitted effect of over 75% in size;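 as to activation: cells pre-induced with doxycycline then dosed without doxycycline; series mostly up to about 56 µM; 0% = DMSO vehicle and 100% = reference activator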
# Settings: NCI-H358 eGFP-delta133p53alpha fluorescence, 24 h; activation: stronger effect = higher value
# From the text: Assay Development and Screening Technology
# National Center for Advancing Translational Sciences (NCATS),
# National Institute of Health (NIH), Rockville, Maryland
# Cellular senescence (CS) is one of the hallmarks of aging and age-related diseases. Senescent cells are characterized by an irreversible growth arrest, an increase in senescence-associated beta-galactosidase (SA-beta-gal) activity and p16INK4a expression, an activation of the DNA damage response pathways, and the emergence of a senescence-associated secretory phenotype (SASP).
# Delta133p53alpha, a human/primate-specific p53 protein isoform, delays or inhibits the induction of CS and SASP in various types of human cells, including progeria-derived fibroblasts, primary normal astrocytes, and CD8+ T lymphocytes. Induction of delta133p53alpha with small molecule compounds may provide therapeutic opportunities for inhibition of senescence/SASP-associated pathologies in progeria syndromes, astrocyte-mediated neuroprotection in neurodegenerative diseases, and possibly prevention and treatment of a wider range of senescence- and aging-associated diseases.
# Here we report the development and validation of a cell-based quantitative high throughput screening (qHTS) assay in 1,536-well format. This qHTS assay uses the NCI-H358 cell line with doxycycline-inducible expression of enhanced green fluorescent protein (eGFP)-tagged delta133p53alpha, which allows efficient and highly quantitative measurement of the protein levels.
# PROTOCOL TABLE (as described by Inglese J, Shamu CE and Guy RK. 2007)
# SEQUENCE No. (e.g., 1, 2, 3, etc.); […] (e.g., Cells, Incubation, Reagent, etc.); VALUE; DESCRIPTION.
# 1; Cells; 4uL; 800 doxycycline treated cells / well in doxycycline-free media, 1536-well black, clear-bottom low base Aurora microplates.
# 2; Compounds; 23 nL; Kalypsis pin tool (Wako) equipped with 1536-well pin heads, 5-azacytidine positive control.
# 3; Incubation; 24 hr; 37C, 5% CO2; 95% relative humidity.
# 4; Aspiration; 1x; BioTek EL406 washer dispenser (Agilent).
# 5; Fixing; 3.5% paraformaldehyde, BioTek EL406 washer dispenser (Agilent).
# 6; Washing; 1x PBS; BioTek EL406 washer dispenser (Agilent).
# 7; Nuclei staining; 1:1000 dilution of Hoechst 33342 (Thermofisher), BioTek EL406 washer dispenser (Agilent).
# 8; Incubation; 20 min; in the dark at room temperature.
# 9; Washing; 2x, 1x PBS (ThermoFisher), BioTek EL406 washer dispenser (Agilent).
# 10; Reagent; 10 uL; 1x PBS per well, sealed with clear adhesive tape.
# NOTES (numbers refer to sequence numbers above).
# 1. NCI-H358 cells expressing eGFP-tagged delta133p53alpha were grown in T75 culture flasks and treated with doxycycline for 24h, at 10 ng/ml for eGFP-D133p53a cells (N-terminal cell) and 100 ng/ml for D133p53a-eGFP cells (C-terminal cells). Cells were trypsinized, counted using a Counted 3 Automated Cell Counter (Thermo Fisher), and diluted to a concentration of 200,000 cells/ml. A Multidrop Combi Reagent Dispenser (ThermoFisher) was used to dispense 800 cells/well in […] of doxycycline-free media, into 1536-well black/clear bottom low base plates (AuroraMicroplates).
# 2. After plating cells, 23 nl of compound library, DMSO vehicle control or positive control (5-azacytidine) were transferred by Pin Tool (Wako). The plate map layout was the same for each plate: (column 1) non-doxycycline treated cells + DMSO vehicle control; (column 2) doxycycline treated cells + DMSO vehicle control baseline; (column 3) doxycycline treated cells + positive control 57.5 uM final concentration 5-azacytidine; (column 4) doxycycline treated cells + serial dilution of 5-azacytidine, 16-point 1:2 titration spanning 1.8 nM to […] final concentration; (columns 5-48) doxycycline treated cells + titration of library compounds.
# 3. Cells were incubated at 37 °C, 5 % CO2, 95% RH with breathable metal lid for 24h.
# 4-10. […] After two washes, 10 ul of 1X PBS (Thermo Fisher) was dispensed to each well. Clear adhesive plate seals (VWR) were applied and plates stored at 4 °C.
# 11. […]
# Potency is read from the fitted curve at half-maximal effect.
Compound,activation,Potency
CC1=C(/C=C/C(C)=C\C=C\C(C)=C/C(=O)O)C(C)(C)CCC1,11.5% (inactive),–
CC(=O)OC1C(c2ccccc2)CCC(c2ccccc2)C1OC(C)=O (stereo not given),1.53% (inactive),–
Oc1ccc(-c2cnc3ccc(NCc4ccco4)nn23)cc1,–,26.9 µM (active)
COc1cc2c(cc1OC)CN(CCc1ccc(NC(=O)c3cc(OC)c(OC)cc3NC(=O)c3cnc4ccccc4c3)cc1)CC2,1.67% (inactive),–
CCCN(CCc1cccs1)[C@H]1CCc2c(O)cccc2C1,5.08% (inactive),–
Cc1cc(C(C)Nc2ccccc2)c2nc(N3CCOCC3)cc(=O)n2c1 (stereo not given),9.6% (inactive) and -9.82% (inactive),–
CN(C)CCOC(=O)COc1ccc(Cl)cc1,-18.4% (inactive) and -20.3% (inactive),–
CC[C@@H]([C@H](C)O)n1ncn(-c2ccc(N3CCN(c4ccc(OCC5CO[C@@](Cn6cncn6)(c6ccc(F)cc6F)C5)cc4)CC3)cc2)c1=O (stereo not given in full),7.66% (inactive),–
CC(=O)O[C@H]1C[C@@](O)(C(C)C)[C@@H]2[C@@H](OC(=O)c3ccc(O)cc3)CC(C)=CC[C@@]12C,21.4% (inactive),–
CCOC(=O)c1cnn(-c2ccc(NC(=O)C(Cl)=C(Cl)Cl)cc2)c1C(F)(F)F,–,19 µM (active)
COc1cc(C[C@H]2C(=O)OC[C@@H]2Cc2ccc(OC)c(OC)c2)ccc1O,19.6% (inactive),–
O=C(Nc1ccc(N2C(=O)[C@@H]3[C@H](C2=O)[C@@H]2C=C[C@H]3C2)c(Cl)c1)c1ccccn1,-11.7% (inactive),–
CC(=O)SCC(Cc1ccccc1)C(=O)NCC(=O)OCc1ccccc1 (stereo not given),16.6% (inactive),–
COC(=O)C(Cc1ccccc1)NC(=O)c1ccccc1 (stereo not given),6.87% (inactive),–
Nc1ccc(S(=O)(=O)Nc2ccc(Cl)nn2)cc1,2.51% (inactive),–
CNS(=O)(=O)Cc1ccc2[nH]cc(CCN(C)C)c2c1,-6.69% (inactive) and -7.27% (inactive),–
CC1CCC2C(C)(C)C(O)CCC2(C)C12Cc1c(O)cc3c(c1O2)CN=C3N (stereo not given),12.5% (inactive),–
Nc1ncnc2c1C(=O)N(c1ccc(C3CCC(CC(=O)O)CC3)cc1)CCO2 (stereo not given),18.6% (inactive),–
COc1cc2c(cc1O)CC(O)(CO)C(CO)C2c1ccc(OC2OC(CO)C(O)C(O)C2O)c(OC)c1 (stereo not given),-31.3% (inactive),–
OCC1=C[C@@H](O)[C@@H]2C=CO[C@@H](O[C@@H]3O[C@H](CO)[C@@H](O)[C@H](O)[C@H]3O)[C@H]12,-32.8% (inactive),–

Compound,activation,Potency
COC(=O)c1c(C)cc(OC(=O)c2c(C)cc(OC)cc2OC)cc1O[C@@H]1O[C@H](CO)[C@@H](O)[C@H](O)[C@H]1O,-15.3% (inactive),–
Cc1nc(C)c(-c2ccc(C3CCC(CC(=O)O)CC3)cc2)nc1C(N)=O (stereo not given),-13.4% (inactive),–
CCCCCCCCCCC(CO)CCCCCCCC (stereo not given),16.4% (inactive),–
O=C(O)C1=CC(O)C(O)[C@H](O)C1 (stereo not given in full),16.4% (inactive),–
C=C(C)C(=O)OC1CC(CO)CCC/C(CO)=C/C2OC(=O)C(=C)C21 (stereo not given),–,14.8 µM (active)
CC(=O)N(C)C1(c2ccccc2)CCN(CCC[C@]2(c3ccc(Cl)c(Cl)c3)CCCN(C(=O)c3ccccc3)C2)CC1,16.9% (inactive),–
CNCC[C@H](Oc1ccc(C(F)(F)F)cc1)c1ccccc1,-46.5% (inactive),–
Cc1cc(-c2ccccc2)nnc1NCCN1CCOCC1,16.4% (inactive),–
Nc1ccn([C@H]2O[C@H](CO)[C@@H](O)C2(F)F)c(=O)n1,7.37% (inactive),–
N[C@@H](CSCCCO)C(=O)O,-10% (inactive),–
Cc1nccn1CC1CCc2c(c3ccccc3n2C)C1=O (stereo not given),4.27% (inactive) and -3.67% (inactive),34.7 µM (active)
C[C@@H](c1ncncc1F)C(O)(Cn1cncn1)c1ccc(F)cc1F (stereo not given in full),-2.82% (inactive),–
C=CC(=O)Nc1cccc(Sc2nc(Nc3ccc(N4CCN(C)CC4)cc3)ncc2Cl)c1,–,12 µM (active)
CC1CCC2C(C(=O)O)=CC3CC(C)(C)CC132 (stereo not given),2.29% (inactive),–
CC(=O)c1c(C)cc(O[C@@H]2O[C@H](CO)[C@@H](O)[C@H](O)[C@H]2O)cc1O,-9.92% (inactive),–
CN(C)CC/C=C1\c2ccccc2COc2ccccc21,-10.9% (inactive) and -21.6% (inactive),–
CC[C@]12C=CCN3CC[C@@]4(c5cc([C@@]6(C(=O)OC)C[C@H]7C[C@@H](C(C)(F)F)CN(Cc8c6[nH]c6ccccc86)C7)c(OC)cc5N(C)[C@H]4[C@@](O)(C(=O)OC)[C@H]1OC(C)=O)[C@@H]32,-7.99% (inactive),–
O=C(O)c1ccnc2cc(-c3nc4ccccc4n3CCN3CCCCC3)sc12,-1.79% (inactive),–
C/C=C(\C)C(=O)O[C@H]1[C@@H](O[C@]2(COC(=O)CC(C)C)O[C@H](COC(=O)C(C)CC)[C@@H](OC(C)=O)[C@@H]2O)O[C@H](COC(C)=O)[C@@H](O)[C@@H]1O (stereo not given in full),9.16% (inactive),–
